Results published in the supplement of paper PMC7858590.

Each compound was assayed on human monocyte-derived macrophages (polarized) (assay: cell shape (eccentricity) Z-score vs DMSO control; higher = more elongated, M2-like morphology). Conditions: 5 µM; 24 h; macrophage state: M1-polarized (IFNg + TNFa), cytokines present during treatment.
Protocol: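 Primary-screen hits were rescreened on polarized hMDMs with the differentiating cytokines (IL-4 + IL-13 or IFNg + TNFa) kept in the medium during treatment with compound at 5 uM for 24 h. The eccentricity Z-score vs DMSO wells is averaged over experiments.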

| SMILES | cell shape (Z-score) |
| --- | --- |
| Cc1c(C(=O)Nc2ccc(N3C[C@@H](C)O[C@@H](C)C3)nc2)cccc1-c1ccc(OC(F)(F)F)cc1 | 8.76 |
| Oc1cccc(-c2nc(N3CCOCC3)c3oc4ncccc4c3n2)c1 | -3.07 |
| CC[C@H]1OC(=O)[C@H](C)[C@@H](O[C@H]2C[C@@](C)(OC)[C@@H](O)[C@H](C)O2)[C@H](C)[C@@H](O[C@@H]2O[C@H](C)C[C@H](N(C)C)[C@H]2O)[C@](C)(O)C[C@@H](C)C(=O)[C@H](C)[C@@H](O)[C@]1(C)O | -5.37 |
| COc1cc2ncnc(Nc3ccc(F)c(Cl)c3)c2cc1OCCCN1CCOCC1 | -0.66 |
| CCCC(=O)Nc1ncnc2c1ncn2[C@@H]1O[C@@H]2COP(=O)(O)O[C@H]2[C@H]1OC(=O)CCC | 0.117 |
| Oc1cccc(O)c1 | -3.74 |
| O=S(=O)(c1cccc2cnccc12)N1CCCNCC1 | -0.217 |
| CCCCCCOc1ccccc1C(N)=O | 3.38 |
| O=C(O[C@@H]1Cc2c(O)cc(O)cc2O[C@@H]1c1cc(O)c(O)c(O)c1)c1cc(O)c(O)c(O)c1 | -2.7 |
| CC1(C)CCC(CN2CCN(c3ccc(C(=O)NS(=O)(=O)c4ccc(NCC5CCOCC5)c([N+](=O)[O-])c4)c(Oc4cnc5[nH]ccc5c4)c3)CC2)=C(c2ccc(Cl)cc2)C1 | 4.11 |
| COc1cc(C(=O)N2CCC(N3CCN(C)CC3)CC2)ccc1Nc1ncc2c(n1)N(C)c1ccccc1C(=O)N2C | -5.99 |
| O=C(/C=C/c1cccc(S(=O)(=O)Nc2ccccc2)c1)NO | -3.19 |
| O=C1Cc2c([nH]c3ccc([N+](=O)[O-])cc23)-c2ccccc2N1 | 4.68 |
| CC(C)(C)c1nc(-c2cccc(NS(=O)(=O)c3c(F)cccc3F)c2F)c(-c2ccnc(N)n2)s1 | -2.77 |
| CC(=Cc1ccc(C(=O)O)cc1)c1ccc2c(c1)C(C)(C)CCC2(C)C | -2.82 |
| NC(=O)C1CCCc2c1[nH]c1ccc(Cl)cc21 (stereo unspecified) | -2.04 |
| N#CC[C@H](C1CCCC1)n1cc(-c2ncnc3[nH]ccc23)cn1 | 1.19 |
| COc1ccc(-c2cc(=O)c3c(O)cc(O)cc3o2)cc1O | 3.77 |
| Cc1onc(-c2ccccc2)c1-c1ccc(S(N)(=O)=O)cc1 | 7.67 |
| COc1cc2c(cc1-c1c(C)noc1C)ncc1[nH]c(=O)n([C@H](C)c3ccccn3)c12 | -12.4 |
| O=C(NCCN1CCCCC1)c1ccc(I)cc1 | 6.46 |
| CC[C@]12CCCN3CCc4c(n(c5ccccc45)[C@@](O)(C(=O)OC)C1)[C@@H]32 | -5.43 |
| Cc1ccc(C(=O)Nc2ccc(S(=O)(=O)O)c3cc(S(=O)(=O)O)cc(S(=O)(=O)O)c23)cc1NC(=O)c1cccc(NC(=O)Nc2cccc(C(=O)Nc3cc(C(=O)Nc4ccc(S(=O)(=O)O)c5cc(S(=O)(=O)O)cc(S(=O)(=O)O)c45)ccc3C)c2)c1 | 6.07 |
| CC(C)(C)OC(=O)Nc1ccc(-c2cc(C(=O)NCCCCCCC(=O)NO)no2)cc1 | -0.14 |

Same assay, conditions: 5 µM; 24 h; macrophage state: M2-polarized (IL-4 + IL-13), cytokines present during treatment

| SMILES | cell shape (Z-score) |
| --- | --- |
| CC(Nc1nc(N2CCCC2)nc2ccccc12)c1ccccc1 (stereo unspecified) | -11.8 |
| C[C@H]1CN([C@@H](C)CO)C(=O)Cc2cc(NC(=O)CCC(F)(F)F)ccc2O[C@H]1CN(C)S(=O)(=O)c1ccc(Cl)cc1 | -11 |
| C#CC1(OCC(O)CN2CCN(c3cccc(C(F)(F)F)c3)CC2)CCCCC1 (stereo unspecified) | 3.74 |
| C=C1C(=O)O[C@@H]2C3=C(C)CC[C@]34O[C@@H](C[C@@H]4C)[C@H]12 | 13 |
| CC(=O)O[C@@H]1C[C@H]2C(C)(C)C(=O)CC[C@]2(C)[C@H]2CC[C@@]3(C)[C@H](c4ccoc4)OC(=O)[C@H]4O[C@]43[C@@]21C | -5.73 |
| C=C1C(=O)OC2CC3(C)CCC=C(CO)C3CC12 (stereo unspecified) | -5.59 |
| Nc1ccccc1NC(=O)c1ccc(CNC(=O)OCc2cccnc2)cc1 | -0.828 |
| Cc1cc2cc3c(C)cc(=O)oc3c(C)c2o1 | 1.88 |
| CC(=O)Oc1cc2c(c(C)c1OC(C)=O)CC=C1[C@@]2(C)CC[C@@]2(C)C3C[C@](C)(C(=O)O)CC[C@]3(C)CC[C@]12C (stereo partly specified) | -0.297 |
| COC(=O)Nc1nc2cc(Sc3ccccc3)ccc2[nH]1 | -6.87 |
| OC1(c2ccc(Cl)c(C(F)(F)F)c2)CCN(CCCC(c2ccc(F)cc2)c2ccc(F)cc2)CC1 [Penfluridol] | -10.9 |
| CCCS(=O)(=O)Nc1ccc(F)c(C(=O)c2c[nH]c3ncc(-c4ccc(Cl)cc4)cc23)c1F [Vemurafenib] | -1.16 |
